Source: PubChem BioAssay AID651910 (Vanderbilt Specialized Chemistry Center, 2012)
Activity calls are given as the source filed them. How the calls were made is not given here.

Target: Polyamine deacetylase HDAC10 (Homo sapiens) (UniProt Q969S8)
Assay: inhibitors of recombinant human HDAC10 – biochemical, selectivity assay for E-cadherin restoration project, profiling panel (AID 651910)
Details: recombinant HDAC10, fluorogenic peptide substrate, deacetylation; series mostly up to 10 µM

Polyamine deacetylase HDAC10 (Homo sapiens), sequence (Q969S8 whole entry, looked up): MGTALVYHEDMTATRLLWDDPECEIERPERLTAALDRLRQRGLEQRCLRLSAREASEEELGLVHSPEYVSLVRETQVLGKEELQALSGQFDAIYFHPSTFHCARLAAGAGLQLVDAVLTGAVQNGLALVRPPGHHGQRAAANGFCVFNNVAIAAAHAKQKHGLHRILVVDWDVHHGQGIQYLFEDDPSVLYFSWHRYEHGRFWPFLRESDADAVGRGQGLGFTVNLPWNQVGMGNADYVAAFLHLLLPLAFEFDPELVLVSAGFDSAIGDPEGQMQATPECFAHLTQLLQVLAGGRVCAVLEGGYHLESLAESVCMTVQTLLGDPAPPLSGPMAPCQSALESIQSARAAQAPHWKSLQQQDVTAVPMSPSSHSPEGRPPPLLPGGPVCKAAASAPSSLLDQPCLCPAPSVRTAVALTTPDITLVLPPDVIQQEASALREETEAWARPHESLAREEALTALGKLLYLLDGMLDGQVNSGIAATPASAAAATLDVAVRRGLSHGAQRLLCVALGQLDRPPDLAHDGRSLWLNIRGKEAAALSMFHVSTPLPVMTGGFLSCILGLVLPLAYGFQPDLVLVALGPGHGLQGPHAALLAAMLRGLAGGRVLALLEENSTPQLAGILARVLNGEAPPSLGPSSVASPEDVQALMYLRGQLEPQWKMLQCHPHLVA

Compound: O=C(NCCCNC(=O)c1ccc[nH]c1=O)c1cc(-c2ccccc2)on1
- outcome: inactive
